GPR7 antag = GPR7 receptor antagonists, primary screen, cell-based, fluorescence, single concentration; Neuropeptides B/W receptor type 1 (Homo sapiens), P48145; GPR7-expressing cells, fluorescence antagonist assay; inhibition, % at 4.4 µM; actives 1.1% (n = 290,000); in the data active means inhibition above about 16%, passing the limit was not always enough;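 further: cells stimulated with the agonist NPW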
VLA-4 inh = inhibition in human VLA-4 binding assay, primary screen, VLA-4 allosteric modulator project, MLPCN library, flow cytometry, VLA-4 expressing cells | Integrin alpha-4 (Homo sapiens), P13612 | ligand binding flow cytometry | inhibition, % (about 7 µM as worked out from the volumes in the protocol) | actives 0.2% (n = 330,000); in the data active means inhibition above about 50%
JMJD2C inh = inhibitors of GASC-1 histone demethylase, primary screen, biochemical, fluorescence, DELFIA europium; Lysine-specific demethylase 4C (Homo sapiens), Q9H3R0; GST-JMJD2C(1-420) H3K9me3 demethylation; inhibition, % at 2.35 µM; actives 0.069% (n = 330,000); AID 2099, 2009;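 active means more than half of a compound's replicate wells show inhibition beyond 50%, single wells judged on their own value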;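 further: signal counts dimethyl H3K9 product captured on neutravidin plate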
Target sequence (Q9H3R0 1-420 limits assumed): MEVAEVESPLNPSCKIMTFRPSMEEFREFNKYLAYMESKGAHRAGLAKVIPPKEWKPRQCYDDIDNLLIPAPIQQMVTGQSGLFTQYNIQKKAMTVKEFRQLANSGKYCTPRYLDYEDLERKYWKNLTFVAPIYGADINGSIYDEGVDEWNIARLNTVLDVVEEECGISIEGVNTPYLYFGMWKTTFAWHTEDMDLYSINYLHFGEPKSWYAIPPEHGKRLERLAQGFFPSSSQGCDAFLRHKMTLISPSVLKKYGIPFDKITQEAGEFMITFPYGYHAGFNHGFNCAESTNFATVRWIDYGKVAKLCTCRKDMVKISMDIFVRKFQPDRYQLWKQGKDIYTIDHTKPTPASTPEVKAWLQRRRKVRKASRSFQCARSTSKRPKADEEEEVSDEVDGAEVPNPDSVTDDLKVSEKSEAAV
pCIP destab = p/CIP-EGFP fusion destabilizers, primary screen, fluorescence, F442A cells; Q05BA5; 16 h; decrease of EGFP signal, % at 10 µM; actives 0.01% (n = 290,000);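 active means EGFP signal decrease of at least 30% at 10 µM or well 3 SD below plate mean, unless failing retest; inactive means the rest, including hits failing retest or dose response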
GPR7 antag conf = GPR7 receptor antagonists, confirmation, cell-based, fluorescence, single concentration. shares compounds with GPR7 antag. GPR7-expressing cells, calcium fluorescence antagonist mode. AID 1952, 2009. inhibition, % at 4.4 µM. actives 52% (n = 2,400); in the data active means inhibition above about 24%;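 further: stimulated with the GPR7 agonist NPW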
MCHR1 antag = MCHR1 antagonists in cells, counter-screen for GPR7 antagonist project, cell-based, fluorescence, human. shares compounds with GPR7 antag. MCHR1-expressing cells, fluorescence antagonist assay. inhibition, % at 4.4 µM. actives 62% (n = 2,400); in the data active means inhibition above about 22%
Of the large screens only hits and unclear results are named; the others gave an inactive call (follow-up assays come after a bar, where shown); ! = a repeat was not active. Hits are enriched below; roughly 1.2% of the tested compounds scored in any of these assays.

NC(=O)CCn1nc(-c2ccc(Cl)cc2)c2ccccc2c1=O	none
Cc1nn(-c2ccccc2)c(Cl)c1CN(C(=O)CCl)c1ccc(Cl)cc1	GPR7 antag 95 | GPR7 antag conf 99 | MCHR1 antag 100
CCC(C)(C(=O)NC1CCCC1)N(Cc1ccco1)C(=O)c1ccccn1 (stereo not drawn)	none
CN(/N=C/c1ccc(-c2ccc([N+](=O)[O-])cc2)o1)c1ccccc1	GPR7 antag 45.4 | GPR7 antag conf 56.3 | MCHR1 antag 71.5
O=C(CSc1nnc(-c2ccccc2O)o1)Oc1ccc(Br)cc1	none
COc1ccc(S(=O)(=O)N2CCc3ccccc32)cc1C(=O)N1CCOCC1	none (no result: GPR7 antag, pCIP destab)
CC(=O)c1ccc(N2CCN(C(=O)c3cccc(Oc4ccccc4)c3)CC2)cc1	GPR7 antag 23 | GPR7 antag conf 34 | MCHR1 antag 53
O=[N+]([O-])c1ccc(N2CCSCC2)cc1	GPR7 antag 29.5 | GPR7 antag conf inactive | MCHR1 antag inactive
c1ccc(OCc2nnc(-c3ccccc3)o2)cc1	GPR7 antag 21.5 | GPR7 antag conf inactive | MCHR1 antag 25.1
O=C(CC(c1ccccc1)c1ccccc1)Nc1ccc(C(=O)O)cc1	none
CCOc1ccccc1C1CC(=O)Nc2cc(OC)c(OC)cc21 (stereo not drawn)	none
CCOCCCNC(=O)c1cc2c(s1)-c1ccccc1SC2	none
COc1ccccc1/C=C(/C#N)C(=O)O	none | GPR7 antag conf inactive | MCHR1 antag inactive
O=C(NCCc1ccccc1)C1CCC(=O)N(CCCN2CCCC2=O)C1 (stereo not drawn)	none
COc1ccccc1-c1cc(C(=O)NC2CCN(C)CC2)c2ccc(Cl)c(C)c2n1	GPR7 antag 43 | GPR7 antag conf 69 | MCHR1 antag 81
COc1ccc(CCC(=O)NCC23CC4CC(CC(C4)C2)C3)cc1	none
Nc1c(C(=O)c2ccccc2)sc(Nc2ccccc2)c1S(=O)(=O)c1ccccc1	GPR7 antag 21.7 | GPR7 antag conf inactive | MCHR1 antag inactive
CCN(CC)c1nc(Nc2ccccc2)nc(Oc2ccc(=O)n(C)n2)n1	GPR7 antag 23 | GPR7 antag conf inactive | MCHR1 antag inactive
COC(=O)C1=C(N)Oc2cc(N(C)C)ccc2C1c1ccccc1OC (stereo not drawn)	GPR7 antag 25 | GPR7 antag conf inactive | MCHR1 antag 33
O=c1c2ccccc2n(CC(O)CN2CCCCC2)c2ccccc12 (stereo not drawn)	none
C[C@@H](NC(=O)/C(C#N)=C/c1ccc(O)c(O)c1)c1ccccc1	none (no result: GPR7 antag, pCIP destab)
CCc1ccc(C(C)NC(=S)NCc2ccc(F)cc2)cc1 (stereo not drawn)	GPR7 antag 31 | GPR7 antag conf 43 | MCHR1 antag 75
CC1(C)Cc2c(C#N)c(N)n(-c3ccccc3)c(=S)c2CO1	GPR7 antag 92 | GPR7 antag conf inactive | MCHR1 antag inactive
CN(C)c1ccc(/C=C(\C#N)C(=O)Nc2nc3c(s2)CCN(Cc2ccccc2)C3)cc1	GPR7 antag 26 | GPR7 antag conf 33 | MCHR1 antag 31
O=[N+]([O-])c1cccc(/C(=N/N=C/c2ccccc2Br)C23CN4CN(CN(C4)C2)C3)c1	none
COC(=O)Nc1ccc(SCC(=O)c2cccc([N+](=O)[O-])c2)cc1	GPR7 antag 23.1 | GPR7 antag conf inactive | MCHR1 antag 60.3
CCO[C@H]1OC(C(=O)NCc2ccccc2)=C[C@@H](c2ccc3c(c2)OCO3)[C@@H]1CCCO	GPR7 antag 33 | GPR7 antag conf inactive | MCHR1 antag inactive
Cc1ccccc1C(=O)Nc1cc(C(F)(F)F)ccc1-n1cncn1	none (no result: GPR7 antag, pCIP destab)
CC1CN(c2ccc([N+](=O)[O-])c(NCCOc3ccc(Cl)cc3)c2)CC(C)N1 (stereo not drawn)	GPR7 antag 38 | GPR7 antag conf 62 | MCHR1 antag 69
Cn1nnnc1SCCNCC#Cc1ccccc1	GPR7 antag 26 | GPR7 antag conf inactive | MCHR1 antag inactive
CC(C)N(C(C)C)S(=O)(=O)c1ccc(N2CCc3ccccc3C2)nc1	GPR7 antag 21, JMJD2C inh inconclusive | GPR7 antag conf inactive | MCHR1 antag 63
CCC(C)NCCOCCOc1ccc(Cl)c(C)c1C (stereo not drawn)	GPR7 antag 21 | GPR7 antag conf 24 | MCHR1 antag 25
CCOC(=O)N1CN(C(=O)OCC)CN(C(=O)OCC)C1	GPR7 antag 17.8 | GPR7 antag conf inactive | MCHR1 antag inactive
NS(=O)(=O)c1cc(C(=O)OCC(=O)c2ccccc2)c(Cl)cc1Cl	GPR7 antag 22 | GPR7 antag conf inactive | MCHR1 antag inactive
CNC(=O)c1ccsc1NC(=O)CS(=O)(=O)c1ccc(Cl)cc1	none
O=C(COC(=O)c1ccccc1C(F)(F)F)NC(=O)NCc1ccco1	none (no result: GPR7 antag, pCIP destab)
O=C(NCc1ccccc1Cl)c1ccc(S(=O)(=O)Nc2cccc(C(F)(F)F)c2)cc1	GPR7 antag 24 | GPR7 antag conf 32 | MCHR1 antag 46
O=C(C/C=N\OCc1ccc([N+](=O)[O-])cc1)Nc1ccccc1	none
O=C(COC(=O)c1cc([N+](=O)[O-])ccc1N1CCOCC1)Nc1cccc(F)c1	GPR7 antag 35.1 | GPR7 antag conf inactive | MCHR1 antag 24.3
Cc1nn(C)c(=O)c(N)c1-c1cc(-c2ccc(Cl)c(Cl)c2)n[nH]1	none
O=c1[nH][nH]c(=S)n1-c1ccccc1C(F)(F)F	none (no result: VLA-4 inh, JMJD2C inh)
CCC(C)NC(=O)NCc1ccccc1F (stereo not drawn)	none
COc1ccc(NC(=O)c2cccc(Oc3ccc([N+](=O)[O-])cc3Cl)c2)cc1	GPR7 antag 33.9 | GPR7 antag conf inactive | MCHR1 antag 35.9
O=C(NCCCc1ccc(F)cc1)C1CCC(=O)N(CCCN2CCCC2=O)C1 (stereo not drawn)	GPR7 antag 35 | GPR7 antag conf inactive | MCHR1 antag inactive
COCc1ccccc1C1=CC(=O)C[C@H](c2ccc(OC)cc2)C1	none (no result: GPR7 antag, pCIP destab)
Cc1ccc(C(=O)CSC2=C(C#N)C(c3ccco3)CC(=O)N2)c(C)c1 (stereo not drawn)	GPR7 antag 41 | GPR7 antag conf 71 | MCHR1 antag 64
O=C(c1cccs1)N(Cc1cccc(F)c1)C1CCS(=O)(=O)C1 (stereo not drawn)	none
COc1cccc2cc(C(=O)NC3CC4CCC3C4)oc12 (stereo not drawn)	none
Cc1ccc(S(=O)(=O)C2(C(=O)Nc3ccc(F)cc3)CC2)cc1	none
O=C(O)[C@H]1CCCC[C@H]1C(=O)Nc1ccc(S(=O)(=O)N2CCCCC2)cc1	GPR7 antag 22.9 | GPR7 antag conf inactive | MCHR1 antag inactive
Cc1nc2cc(NC(=O)c3ccc(S(=O)(=O)N(C)c4ccccc4)cc3)ccc2o1	GPR7 antag 45 | GPR7 antag conf 63 | MCHR1 antag 81
O=c1[nH]c(C2CCN(S(=O)(=O)c3ccccc3)CC2)nc2c1nnn2Cc1cccc(Cl)c1	GPR7 antag 25 | GPR7 antag conf inactive | MCHR1 antag inactive
COc1ccc(NC(=O)CC23CC4CC(C2)CC(n2nnc(C)n2)(C4)C3)cc1	none
CC1=NN(C(C#N)c2ccccc2)C(c2ccccc2)C1 (stereo not drawn)	GPR7 antag 36.7 | GPR7 antag conf inactive | MCHR1 antag inactive
COc1ccc2sc(-c3ccccc3OC)c(-c3ccc(OC)nc3)c2c1	none (no result: GPR7 antag, pCIP destab)
